From PubChem BioAssay AID1508600 (Functional Genomics Laboratory (NCATS/FGL), 2020)
Out of some 53,000 sequences screened, about 3,700 (7%) were called active.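 The calls were made as follows: active = gene knockdowns whose robust z-score for IL-1 alpha signal is at least 2 or at most -2, so actives lie on both sides; inactive = the rest.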 The entries come from a sample that favours actives as a whole.

assay: Components of the Cytosolic LPS Sensing Pathway: Gene Identification via Genome-wide siRNA Screen; settings: RAW264.7 macrophages, IL-1a HTRF, actives lie on both sides, screened at 100 nM (by protocol), cells primed 5 h with Pam3CSK4 first;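 also: robust z of the log signal after scaling to non-targeting control siRNA wells of the plate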
Summary of the method: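 IL-1a HTRF of supernatants after 24 hour LipidA transfection of Pam3CSK4-primed (5 hours) RAW264.7 cells, 48h post-siRNA transfection (100 nM). Scores: percent of plate negative-control median, then log-based robust z-score.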

Sequence	z-score
GCAGUAACUCCGGUAGUAGTT against Daxx	5.84 (active)
GUACAUUUGCUGGAGCCUCTT against Hps6	0.395 (inactive)
GGGCAGAGUGAUGUUGUCATT against Gsdmd	-3.34 (active)
GGACAUCUACACCAUUUGGTT against Mplkip	-2.11 (active)
GCUAGUAUUCUAAGAUCUUTT against Mpp6	2.25 (active)
GGUCCUUUUUUCAACCAGCTT against Sh3gl1	-0.259 (inactive)
GGCAAAGUGAGUAAGACAGTT against Habp2	0.0806 (inactive)
GGGAAACAAAAAAGAUUUCTT against Ptpn13	0.619 (inactive)
GGAAGCUCUUCAACUCUACTT against Vps4b	2.06 (active)
CGUGAAGGAAACUUUUCAGTT against Prmt9	-1.45 (inactive)
GGUGCUGUUUAAAACACAGTT against Aurka	1.25 (inactive)
GCUGUACAGUCAAUACCUGTT against Abhd17a	1.2 (inactive)
CCACAUCUUUGACGAGUACTT against Rgs16	-0.145 (inactive)
GCAGUGAACCGUAUUGGACTT against Ncam1	0.406 (inactive)
CCCUCCAGUAAAUUUUAAGTT against Sox6	1.7 (inactive)
GCUGAUGCUCCAUUGAAUGTT against Prr27	0.228 (inactive)
GGGUUCUGUGUAAAUGUAUTT against Gzma	0.203 (inactive)
GCUCAGCUAGCAGAAAUUCTT against Nlrp2	-1.76 (inactive)
GCCACUCCUAUGAGUGUUATT against Cdk18	0.236 (inactive)
GCCUCAUUGAAAGGAUCCATT against Mgat5b	-2.32 (active)
GGACUAAGCAAUCUCUUUUTT against Gspt2	0.81 (inactive)
GCUAUUGGAGAUAUAAUGGTT against Ace	1.58 (inactive)

Sequence	z-score
GCUCCUAGGAACUUGGUUATT against Pacsin2	0.687 (inactive)
GCAAGAAGUUCCUAUCAUCTT against Polr2b	-1.67 (inactive)
GGUACAUGAAGAAAAGUAATT against Lrrc19	-0.243 (inactive)
GGGAUGUCUGUUGAAAUAATT against Prcc	-0.422 (inactive)
GGAAAUCCAUUGUUUAAAGTT against Wt1	2.01 (active)
GCCAACCAAAACCUAAGCATT against Gjc1	-1.44 (inactive)
CCAGGAUCAAAGAACUUAUTT against Olfr1424	-3.39 (active)
GGCCAGCUCUCUUUUGCUATT against Cflar	2.5 (active)
GGAAAUGCAGUUGUGAAUGTT against Rab4a	-2.03 (active)
CCAAGCCUAAUAAAAUUCCTT against Lsr	0.867 (inactive)
GGCCUAUCUUGUUUAUUUGTT against Tgtp1	-0.316 (inactive)
GGCCCAUCUGAGGAAGCUUTT against Magea4	-1.55 (inactive)
GGCAAACCUGCUUUCAUGGTT against Smc5	0.282 (inactive)
GGAAUGUAACUGAAAGACUTT against Myo1c	0.486 (inactive)
GCCUCAUCAAUCCACUGCATT against Mtss2	-0.956 (inactive)
GGUGACAGAUUCUUUGAGGTT against Tti2	0.704 (inactive)
GGAAUUUCUUCAGGACACUTT against Procr	0.278 (inactive)
GGAGUUUUCAUGCCUACAATT against Odam	2.58 (active)
GGCUGUCAAAACAGUGCUCTT against Hmgcs2	1.45 (inactive)
GGAGUUUUCAAAAAACAGATT against Dsc2	-0.356 (inactive)
GUCAUCAAUCAAGUCUUGATT against Olfr1408	-0.0822 (inactive)
GCCCAGUUUGUCACAAAGCTT against Sorl1	-0.276 (inactive)

Sequence	z-score
GGAACAUUCUCUCCUUAUGTT against Ctps	-0.168 (inactive)
AGAAUCUUUAAAGGAAGUCTT against Olfr325	0.229 (inactive)
GGGACAGCUUUUGUGACUCTT against Raver1	-2.16 (active)
GGAGAAAGUCAUCUUUGAUTT against Cdk5rap2	-0.41 (inactive)
GGCUUUCAAGACACUUCUUTT against Ccl6	-1.6 (inactive)
GGCCAUCUAAAAAUAGUAATT against Ccdc171	0.707 (inactive)
GGCGAUAGUGUCUAAGAAATT against Cfap298	-0.0112 (inactive)
GGAAACCUGUUUGAUUUUGTT against Aasdhppt	0.798 (inactive)
CCUUUGGACGCAACCAGUUTT against Ugt1a6b	2.04 (active)
GCAGGUGCCUUCAAAAACCTT against Pm20d2	-0.926 (inactive)
CGACCUUCAAGGCAAUAUUTT against Anapc2	-0.573 (inactive)
GGAAGAAGAGGAGGAGAUGTT against Zbtb7b	3.17 (active)
ACUGUCAUGCACCCUAAAGTT against Olfr132	0.369 (inactive)
GGUCAUGAAAAAUGACAGCTT against Klra2	0.126 (inactive)
GGAGAUAAAGAGGAACAUUTT against AI504432	1.01 (inactive)
CGUUGUCAUUCACAAGUGATT against Tmprss11e	3.02 (active)
GGUGCUCAUGCAGGUCCAUTT against Slc25a25	-0.356 (inactive)
AGGAAUGCCCAGGUCUCAGTT against Lst1	-1.07 (inactive)
GGCUGUCUUCUGAUCAAUUTT against Adamts3	2.42 (active)
CCUCCAGAUAACAAAUGCATT against Dlx3	0.335 (inactive)
GGGUUAUGGACACUACCCATT against Tnk1	-1.84 (inactive)
GCCCUCGGACUGAAAACAATT against Chrm5	-0.227 (inactive)

Sequence	z-score
GCUGACUCUUAGAUAAAUATT against Seh1l	-0.81 (inactive)
GCUGGAGAACCUCCCUAAATT against Mrps33	1.14 (inactive)
CCACAGAGUUCCUAUACAATT against Pfkl	-2.52 (active)
GGAGAUAAAUCCUUUGCAUTT against Zfp119a	1.74 (inactive)
GCUGUGUGACCAGCUGUUGTT against Krtap9-1	0.44 (inactive)
CCUUUUAGUGAAAAUAGCATT against A430010J10Rik	-0.924 (inactive)
GGAGUGGAAGAAGAAGUAUTT against Agap3	0.177 (inactive)
GGAGGACAACAAGUACUGCTT against Smap1	-1.08 (inactive)
GGAAGAAGCCACCAUGUACTT against Pbx4	-1.75 (inactive)
GCCACAUUCUUCUCAACCUTT against Tas2r106	-2.14 (active)
GGGUGUCUUACACCUUACATT against Sertad2	-1.48 (inactive)
GCUUGGUCAUUUUAAUAGGTT against Zscan29	-0.527 (inactive)
GCAAGUGGAGUUUAUUGAUTT against Dbndd2	-0.0399 (inactive)
GGCCUUUGUAGUAUCCCAGTT against Nudt16	-0.709 (inactive)
CCUCGAGAGACUUUCAUGGTT against F2	-0.475 (inactive)
GGAUGAAAUUGGAAAGGGCTT against Camkk2	-0.0472 (inactive)
GGACAACGUGCUCAUUAGUTT against Zfp709	0.0713 (inactive)
GGUUAAGAGCGUACGUUUUTT against Tmem204	1.46 (inactive)
GGAAAGGAAAAUCAACUUCTT against Usp14	0.0989 (inactive)
GGGUUAUGAAGAAGCUCCUTT against Olfr1262	-1.52 (inactive)
GCAUAGAAACCAUGCACAUTT against Acot2	3.28 (active)
CCUAUGCAUCCCUGACUACTT against Tmem126b	5.07 (active)

Sequence	z-score
GCUGAAUAGCCUCUAUCUATT against Rasgrp4	0.261 (inactive)
GGUGCUUUAUUAGGUAUUCTT against Atp6v1g3	-1.26 (inactive)
GGUCAAGGAAUUAGUGAUUTT against Tctex1d1	0.398 (inactive)
GGAAAUAGAAGACCAGUUUTT against Srsf3	-1.43 (inactive)
CGUAAAUUCACCAAGGAGCTT against Slc19a1	-0.805 (inactive)
GAAGAUGCCACGCUAAAAATT against Adam34	2.73 (active)
AGUGUAACUGCAGAAGCCUTT against Olfr207	-1.3 (inactive)
GCCCACUCACACCUAUUCUTT against Olfr1388	0.406 (inactive)
GGUUUUGGUUUUGUGGAAUTT against Srsf5	1.45 (inactive)
GGUACAAAGCCAUUGUACGTT against Grpr	-0.381 (inactive)
GGUCUACCUAAAACUGGAGTT against Cbln4	0.337 (inactive)
GGACGACAGUGCAAAGCAUTT against Usb1	-2.33 (active)
CGACUGGGUCUUAUGUUUATT against Tas2r121	-0.105 (inactive)
CCAGUUGUGCAAUCAACAATT against Fam98c	-0.367 (inactive)
GCAAUGAGGAGUAUAUGUATT against Rfx5	2.89 (active)
GGUACUUUGGAAAGAAGAGTT against Yeats4	-1.27 (inactive)
GGGAAAGUGUGUAAUAAAUTT against Egflam	-0.774 (inactive)
GGCCUUGUACUUACACAAGTT against Rspo1	0.398 (inactive)
CGACUAUUUGGGUGGCAAGTT against Scin	-0.103 (inactive)
GGAAGAUUGAAAUAGGCGATT against Mecom	-1.25 (inactive)
